A selection: hits, their analogues and other compounds. The true share with any hit is near 5.3%.
PostGolgi yeast: growth inhibition of a yeast mutant, post-Golgi transport screen. hit rate 0.9% among 98,000. post-Golgi transport phenotypic cell assay. inhibition, % at 10 µM. AID 739;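 also: yeast cells grown in 1536-well plates; yeast grown about 18 h at 30C before absorbance read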
Measles CPE: protection of cells from measles virus. protection (pct of control), % at 4 µM. hit rate 1.5% among 140,000. AID 841. Measles virus-infected cells, CPE protection, absorbance; in the data active = protection mostly above about 24%, no sharp cut-off; inactive = mostly below about 26%
PostGolgi ctrl: inhibits growth of the yeast control strain; efflux-deficient yeast background strain, growth absorbance A615, 16 h; hit rate 5% among 98,000; inhibition, % at 10 µM
MT1-MMP txn act: MT1-MMP promoter transcription activation; AID 750; activation factor at 10 µM; hit rate 0.16% among 86,000; HT1080 MT1-MMP promoter luciferase reporter, luminescence, overnight; active compounds read high;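 active = activation factor of at least 2 for MT1-MMP transcription at 10 µM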
Of the large screens only hits and unclear results are named; the others gave an inactive call. Rule as the data show it, unless noted: active = inhibition above about 30%; inactive = the rest.

CCCn1c(SCC(=O)N2CCCC2)nc2c1c(=O)n(C)c(=O)n2C	none
Cc1ccc(C(=O)C(C(=O)/C=C/c2ccccc2)=C2SCCCS2)cc1	none (no result: PostGolgi yeast, PostGolgi ctrl)
O=C(N/N=C/c1ccc(-c2cccc(C(F)(F)F)c2)o1)c1ccccc1O	none (no result: PostGolgi yeast, PostGolgi ctrl, MT1-MMP txn act)
COc1ccccc1COC(=O)Nc1c(C)nn(C)c1Cl	none (no result: MT1-MMP txn act)
CN(C)c1oc(-c2ccccc2Cl)nc1P(=O)(c1ccccc1)c1ccccc1	PostGolgi yeast 31 (no result: MT1-MMP txn act)
CN1CCN(C(=O)c2cc3c(C(F)(F)F)nn(C)c3s2)CC1	none (no result: MT1-MMP txn act)
COc1ccccc1-c1cc(C(F)(F)F)nc(S(=O)(=O)CCCC(=O)Nc2cc(C)on2)n1	none
CCOc1ccc(-c2c[n+]3c(n2-c2ccccc2)CCCCC3)cc1	none (no result: PostGolgi yeast, PostGolgi ctrl, MT1-MMP txn act)
CCCCCCSC1=C(C#N)C(c2ccccc2)CC(=O)N1 (centres undefined)	PostGolgi yeast 36, PostGolgi ctrl 57
Cc1ccnc(SCC(=O)n2c3c(c4ccccc42)CC(C)CC3)n1 (centres undefined)	PostGolgi ctrl 35 (no result: MT1-MMP txn act)
Fc1ccccc1Cn1nnc(-c2ccc3c(c2)OCO3)n1	none
COc1ccccc1C(=O)Nc1cccc(-c2cn3ccsc3n2)c1	PostGolgi ctrl 38
CS(=O)(=O)c1nc(-c2ccco2)cc(C(F)(F)F)n1	PostGolgi ctrl 48
CS(=O)(=O)N1CCN(c2nc(-c3ccc(F)cc3)cs2)CC1	none
Cc1occc1C(=O)NC1CCCCCCC1	Measles CPE 28 (no result: PostGolgi yeast, PostGolgi ctrl, MT1-MMP txn act)
O=C(CSCc1ccc(Cl)cc1)NCc1ccccn1	none (no result: PostGolgi yeast, PostGolgi ctrl, MT1-MMP txn act)
O=C(Nc1ccccc1)c1nnsc1S(=O)c1ccc(Cl)cc1 (centres undefined)	PostGolgi yeast 105, PostGolgi ctrl 102 (no result: MT1-MMP txn act)
CCC1CCc2c(c3ccccc3[nH]c2=O)O1 (centres undefined)	PostGolgi ctrl 30 (no result: MT1-MMP txn act)
Cc1cccc(-c2nc(CS(=O)CC(=O)NC3CCCC3)c(C)o2)c1 (centres undefined)	none
Cc1ccc(N(C(=O)C2CCCC2)C2C=CS(=O)(=O)C2)cc1 (centres undefined)	PostGolgi ctrl 39
O=C(O)c1ccccc1C(=O)NCc1cccnc1	Measles CPE 32
O=C(CN1CCCCC1)Nc1ccc(F)c(Cl)c1	Measles CPE 56
O=C(CSc1ccccc1)NCc1cccnc1	Measles CPE 40
CCC(=O)N(Cc1cc2c(C)ccc(C)c2[nH]c1=O)C1CCCCC1	PostGolgi ctrl 31
Cc1cccnc1Nc1nc(-c2ccc(O)cc2O)cs1	PostGolgi ctrl 59
O=C(Nc1ccc(S(=O)(=O)N2CCCCC2)cc1)c1ccccc1Cl	none
CCN(CC)CCNC(=O)C(=O)NCC1OCCN1C(=O)c1ccc2c(c1)OCO2 (centres undefined)	none (no result: PostGolgi yeast, PostGolgi ctrl, MT1-MMP txn act)
CCCC(=O)Nn1cnc2c(c1=O)C1(CCCCC1)Cc1ccccc1-2	PostGolgi ctrl 35 (no result: MT1-MMP txn act)
O=S(=O)(c1ccc(-c2csc(-c3cccnc3)n2)cc1)N1CCCC1	none
Cn1c(=O)c2c(ncn2CC(=O)NCc2cccnc2)n(C)c1=O	Measles CPE 39
O=S(=O)(c1ccc(-c2csc(-c3cccnc3)n2)cc1)N1CCCCC1	PostGolgi ctrl 41
CC(C)n1c(SCC(=O)N2CCCC2)nc2c1c(=O)n(C)c(=O)n2C	Measles CPE 33
O=C(Nc1ccc(N2CCN(C(=O)c3ccco3)CC2)c(Cl)c1)c1cccs1	none
CCSc1ncc(/C=N/Nc2ccc([N+](=O)[O-])cc2)n1C	none (no result: MT1-MMP txn act)
[2H]c1c([2H])c([2H])c(-c2nc(N3CCCCCC3)sc2C(=O)c2ccccc2)c([2H])c1[2H]	none (no result: MT1-MMP txn act)
Cc1cc(NC(=O)CN2C(=O)CC(c3ccco3)Sc3ccccc32)no1 (centres undefined)	Measles CPE 42
COCCn1c(N)c(C(=O)NCc2cccs2)c2nc3ccccc3nc21	PostGolgi ctrl 32
CCN(CC)CCCNc1oc(-c2ccc(OC)c(OC)c2)nc1C#N	Measles CPE 45
CN(c1ccc(C(=O)N2CCOCC2)cc1[N+](=O)[O-])C1CCCCC1	none (no result: MT1-MMP txn act)
COc1cc(C(=O)Sc2ccc(C)cc2)cc(OC)c1OC	PostGolgi ctrl 45 (no result: MT1-MMP txn act)
Cn1cccc1Cc1nnc(SCC(=O)Nc2ccc(F)cc2F)n1-c1ccc(F)cc1	none
Clc1ccccc1CSc1nnc(-c2ccccn2)n1Cc1ccco1	none
CCn1cc(C=C2C(=O)c3ccccc3C2=O)c2ccccc21	none (no result: PostGolgi yeast, PostGolgi ctrl, MT1-MMP txn act)
O=C(O)c1cc(-c2ccc(Cl)cc2)n[nH]1	Measles CPE 35
O=C(CCCCCN1C(=O)c2ccccc2C1=O)Nc1ccc2c(c1)OCCO2	none
Cc1ccccc1C(=NCCCN(C)C)c1ccccc1C	none (no result: PostGolgi yeast, PostGolgi ctrl, MT1-MMP txn act)
CN1CCN(CCCNC(=O)Cn2nc(-c3ccccc3)ccc2=O)CC1	PostGolgi yeast 41
Cc1cccc(C)c1OC(=O)CN(c1ccc(Cl)cc1)S(C)(=O)=O	none (no result: MT1-MMP txn act)
O=C(NCc1ccccn1)Nc1ccc(Cl)c(Cl)c1	PostGolgi ctrl 46
CC(=O)N(Cc1ccc(F)cc1)C1=C(NCCc2ccccc2)C(=O)c2ccccc2C1=O	PostGolgi ctrl 31 (no result: MT1-MMP txn act)
COc1ccc(N2CCN(S(=O)(=O)c3ccc(OC)cc3)CC2)cc1	none (no result: PostGolgi yeast, PostGolgi ctrl)
Cc1ccc(NC(=O)C2C3CCCC2C3c2ccccc2)cc1 (centres undefined)	none (no result: PostGolgi yeast, PostGolgi ctrl, MT1-MMP txn act)
Oc1ccccc1-c1cc(-c2cccc(F)c2)n[nH]1	none
O=C(CN1CCN(S(=O)(=O)c2cc(Cl)ccc2Cl)CC1)Nc1ccc2c(c1)OCCO2	Measles CPE 42
Cc1nc2ccccc2c2oc(C(=O)N3CCc4ccccc4C3)cc12	PostGolgi ctrl 35
CCc1ccc(N2CC(C(=O)Nc3nccs3)CC2=O)cc1 (centres undefined)	Measles CPE 35
COc1ccccc1-c1nnc2sc(-c3cc4ccccc4o3)nn12	PostGolgi ctrl 41
c1cncc(-c2ccnc3ncnn23)c1	none (no result: PostGolgi yeast, PostGolgi ctrl, MT1-MMP txn act)
Clc1cccc(NCc2nnc(SCc3ccccc3Cl)o2)c1	PostGolgi ctrl 40 (no result: MT1-MMP txn act)
COC(=O)[C@@]1(Cc2ccc(OC)cc2)[C@H]2c3cc(C(=O)N4CCCC4)n(CCSCCO)c3C[C@H]2CN1C(=O)c1ccccc1	none (no result: PostGolgi yeast, PostGolgi ctrl)
Cc1c(CCO)c(=O)[nH]n1C(=O)c1ccc(F)cc1	none (no result: MT1-MMP txn act)
COc1ccc(/C=N/N2CCN(C)CC2)cc1O	Measles CPE 28 (no result: MT1-MMP txn act)
Cn1nnnc1SCC(=O)N1c2ccccc2Sc2ccccc21	none
Cc1ccccc1NC(=O)C(=O)NCc1ccccn1	none (no result: MT1-MMP txn act)
COc1ccc(CC(=O)Nc2cccc(/C(C)=N/NC(=O)c3cccc([N+](=O)[O-])c3)c2)cc1	none (no result: MT1-MMP txn act)
COCCCNC(=O)CS(=O)Cc1nc(-c2cccc(OC)c2)oc1C (centres undefined)	Measles CPE 39
CC(C)OCCCNC(=O)CN1C(=O)/C(=C/c2ccccc2)Sc2ccccc21	none (no result: PostGolgi yeast, PostGolgi ctrl, MT1-MMP txn act)
O=C(Cn1cnc2c(oc3ccccc32)c1=O)NCC1CCCO1 (centres undefined)	Measles CPE 27 (no result: MT1-MMP txn act)
C=CCn1c(SCc2ccc(C#N)cc2)nnc1-c1ccc(C)cc1	none
COc1ccc(NCc2nc3ccccc3n2CCOc2ccc(C)cc2)cc1	none (no result: PostGolgi yeast, PostGolgi ctrl, MT1-MMP txn act)
COC(=O)c1cc2sc(Cl)cc2n1CC(=O)NCC1CCCO1 (centres undefined)	PostGolgi ctrl 36
CCOC(=O)c1nnc(-c2ccc(C)cc2)nc1Oc1ccc(Cl)cc1Cl	PostGolgi ctrl 35 (no result: MT1-MMP txn act)
Cc1ccc2nc(Cl)c(/C=N/Nc3nc(C)cc(C)n3)c(=O)n2c1	none (no result: PostGolgi yeast, PostGolgi ctrl, MT1-MMP txn act)
CCCCOc1ccc(C(C)NC(=O)C2CCCN(S(=O)(=O)CC)C2)cc1 (centres undefined)	Measles CPE 38

High-throughput results from PubChem BioAssay.
